According to PubChem BioAssay (Tox21):
Records with an inconclusive call do not appear. Values without a mark were called inactive. Calls come from the whole dose curve; as a rule, active = well fitted inhibition curve with a large enough effect in the signal ratio in the repeat runs (not every such curve was filed as active); inconclusive = weak or mixed curves; inactive = flat fitted curve, though single readings scatter; the % refers to the signal ratio.

Target: Progesterone receptor (Homo sapiens) (UniProt P06401)
Test: qHTS assay to identify small molecule antagonists of the progesterone receptor (PR) signaling pathway (AID 1346795)
Settings: PR-UAS-bla HEK293T, beta-lactamase FRET ratio, 16 h; series mostly up to 92.4 µM; activity change, negative = inhibition: at the top concentration
Source text: National Center for Advancing Translational Sciences [NCATS]
NIH Chemical Genomics Center [NCGC]
U.S. Environmental Protection Agency [EPA]
National Institutes of Environmental Health Sciences [NIEHS]
National Toxicology Program [NTP]
U.S. Food and Drug Administration [FDA]
Progesterone receptor (PR), a nuclear hormone receptor, plays an important role in development, metabolic homeostasis and reproduction. […] Endocrine disrupting chemicals (EDCs) and their interactions with steroid hormone receptors like PR causes disruption of normal endocrine function. To identify the compounds that inhibit PR signaling, a PR-UAS-bla GripTite cell line i.e. PR-UAS-bla HEK293T (Invitrogen, Carlsbad, CA, USA) containing a beta-lactamase reporter gene under the control of an Upstream Activator Sequence (UAS) was used to screen Tox21 10K compound library.
Tox21 Assay Protocol Summary:
PR-UAS-bla HEK293T cells were dispensed at 3,000 cells/4 uL of assay medium containing 2% charcoal stripped FBS per well into black wall/clear-bottom 1536-well plates using a Multidrop Combi (ThermoFisher Scientific, Waltham, MA) dispenser. After the assay plates were incubated at a 37C and 5% CO2 for 6 hr, 23 nL of compounds dissolved in DMSO, positive controls or DMSO only was transferred to the assay plate by a Pintool station (Kalypsys, San Diego, CA), followed by addition of 1 uL (1nM as final concentration) of Promegestone (R5020) in assay medium using a BioRAPTR FRD (Flying Reagent Dispenser, Aurora Discovery, San Diego, CA). The plates were incubated at 37C and 5% CO2 for 16 hr. Then 1 uL of LiveBLAzer B/G FRET substrate was added using a FRD. After the plates were incubated at room temperature for 2 hours, fluorescence intensity was measured by an Envision plate reader (PerkinElmer, Shelton, CT).
% is set by controls: 0 for no effect and ±100 for the full control effect.

Chain of Progesterone receptor (Homo sapiens) (P06401 whole entry, looked up): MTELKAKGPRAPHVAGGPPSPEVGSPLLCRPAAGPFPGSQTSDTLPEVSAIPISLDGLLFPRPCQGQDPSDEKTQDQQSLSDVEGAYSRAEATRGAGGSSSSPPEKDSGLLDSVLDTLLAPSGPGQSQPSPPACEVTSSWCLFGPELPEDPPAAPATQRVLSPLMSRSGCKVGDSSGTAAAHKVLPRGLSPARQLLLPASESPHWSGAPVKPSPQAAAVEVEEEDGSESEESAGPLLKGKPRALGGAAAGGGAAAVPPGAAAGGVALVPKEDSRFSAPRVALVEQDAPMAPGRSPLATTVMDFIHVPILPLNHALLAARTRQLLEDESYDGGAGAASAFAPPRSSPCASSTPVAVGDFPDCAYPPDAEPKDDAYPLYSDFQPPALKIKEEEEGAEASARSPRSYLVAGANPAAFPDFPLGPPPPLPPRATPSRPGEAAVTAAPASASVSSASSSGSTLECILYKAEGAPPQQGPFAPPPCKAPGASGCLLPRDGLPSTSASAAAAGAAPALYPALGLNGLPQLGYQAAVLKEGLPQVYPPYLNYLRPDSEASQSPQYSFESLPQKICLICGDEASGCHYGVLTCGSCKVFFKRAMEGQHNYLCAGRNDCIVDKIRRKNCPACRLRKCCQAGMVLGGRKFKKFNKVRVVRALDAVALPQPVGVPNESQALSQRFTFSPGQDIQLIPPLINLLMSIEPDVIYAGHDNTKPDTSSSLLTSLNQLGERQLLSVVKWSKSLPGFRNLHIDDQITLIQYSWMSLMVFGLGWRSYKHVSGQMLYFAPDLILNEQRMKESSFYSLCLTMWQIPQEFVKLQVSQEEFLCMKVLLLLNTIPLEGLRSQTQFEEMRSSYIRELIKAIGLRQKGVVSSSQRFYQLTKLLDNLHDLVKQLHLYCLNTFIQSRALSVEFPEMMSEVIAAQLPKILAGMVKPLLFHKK

Structure (SMILES) | activity change, negative = inhibition
COC(=O)c1ccccc1S(=O)(=O)NC(=O)N(C)c1nc(C)nc(OC)n1 | 0.152%
O=[N+]([O-])c1cc(Cl)c(Cl)c(Cl)c1 | 6.44%
O=P(O)(Oc1ccccc1)Oc1ccccc1 | 6.9%
O=C(Cc1ccccc1)OCc1ccccc1 | -7.01%
C[N+](C)=CCl | 6.78%
COc1cc(OC)nc(Sc2cccc(Cl)c2C(=O)O)n1 | 12.4%
Nc1cnn(-c2ccccc2)c(=O)c1Cl | 11%
CCC#N | -5.36%
[As]#[In] | 8.7%
[Cl][Sn]([Cl])([Cl])[Cl] | 1.47%
CCCCOC(=O)c1ccccc1N | -11%
CC1CCC(=O)O1 (stereo not given) | -1.42%
CN(C)CCc1ccc(O)cc1 | 8.47% [at 42.5 µM]
CC(C=O)Cc1ccc2c(c1)OCO2 (stereo not given) | 0.0257%
CCC(Cl)[N+](=O)[O-] (stereo not given) | 7.29%
Cc1ccccc1CO[C@@H]1C[C@@]2(C(C)C)CC[C@]1(C)O2 | -28.8%
CCS(=O)(=O)C(C)(C)S(=O)(=O)CC | 3.01% [at 42.5 µM]
COP(=S)(OC)Oc1ccc(S(N)(=O)=O)cc1 | 2.69% [at 42.5 µM]
O=c1oc2ccccc2c(O)c1C1CCCc2ccccc21 (stereo not given) | -2.18%
CCCSC(=O)N(CCC)CCC | 3.65%

Structure (SMILES) | activity change, negative = inhibition
C[N+](=O)[O-] | 4.13%
OC(c1ccccc1)(c1ccccc1)C1CCNCC1 | -10.6% [at 42.5 µM]
c1cc2c(c(N3CCNCC3)c1)OCCO2 | 5.67% [at 42.5 µM]
CCSC(=O)N(CC)C1CCCCC1 | 1.07%
OCCSCSCCO | 13%
O=[N+]([O-])c1cccc2cccnc12 | -11%
ClC(Cl)Br | 0.117%
CC(=O)Nc1cc([As](=O)(O)O)ccc1O | -1.71% [at 42.5 µM]
CC(Cl)(Cl)[N+](=O)[O-] | -13.1%
c1ccc(N2CCNCC2)cc1 | 5.51% [at 42.5 µM]
CN1CCN(C(=O)O[C@H]2c3nccnc3C(=O)N2c2ccc(Cl)cn2)CC1 | 4.24% [at 42.5 µM]
O=[N+]([O-])c1ccc(CBr)cc1 | -14%
CC(C(O)c1ccccc1)N(C)C/C=C/c1ccccc1 (stereo not given) | -10% [at 42.5 µM]
CCOC(=O)N(C)C(=O)CSP(=S)(OCC)OCC | -26.4%
O=[N+]([O-])c1cccc2c([N+](=O)[O-])cccc12 | -13.5%
CC(=O)C(Cl)Cl | 7.52%
O=C1OC(=O)C2C1C1(Cl)C(Cl)=C(Cl)C2(Cl)C1(Cl)Cl (stereo not given) | 1.6%
CC1=NNC(=O)N(/N=C/c2cccnc2)C1 | 12%
CC(C)CC#N | 8.6%
CC(C)NCC(O)c1ccc(N)c(C#N)c1 (stereo not given) | 10.4% [at 42.5 µM]
